Assay [1] concerns Wnt5a (protein binding on small-molecule microarray). In words: small molecules binding Wnt5a protein – biophysical, small-molecule microarray, 635/667 nm fluorescence, primary screen (AID 1142).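 Also: fluorescence read at 667 nm with signal to noise per printed feature.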 As to conditions: 635 nm fluorescence, higher = more signal.
Assay [2] is described as follows: ATP-based viability of Huh7 replicon cells – cell-based, CellTiter-Glo luminescence, basal, 48 h, cytotoxicity control for HCV replication inhibitor project, primary screen (AID 1143).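 Also: Huh7 hepatoma cells carrying a hepatitis C replication reporter with no stimulus; test concentration not given here.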 As to conditions: higher = more signal, called active from +8 up or from −8 down.
A short description of assay [3]: Pseudomonas biofilm growth suppression – PAO1 strain, BacTiter-Glo luminescence, LB-PBS, primary screen (AID 1144). As to conditions: P. aeruginosa PAO1 biofilm, 12 h, higher = more signal.
Assay [4] in a line: basal CRE-LacZ reporter activity in PC12 – cell-based, unstimulated, primary screen (AID 1145). As to conditions: no forskolin, luminescence, 4.5 h, higher = more signal, called active from +8 up or from −8 down.
Assay [5] can be described thus: forskolin-driven CRE-LacZ activity in PC12 – cell-based, CRE-LacZ reporter, forskolin-stimulated, primary screen (AID 1146).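 Also: PC12 cells with 6xCRE LacZ reporter stimulated by forskolin 10 µM; beta-galactosidase reporter signal reflecting CREB driven transcription.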 As to conditions: luminescence, 4.5 h, higher = more signal, called active from +8 up or from −8 down.
The target of assay [6] is Streptavidin (Streptomyces avidinii) (UniProt P22629). The experiment in a line: compounds binding control protein streptavidin – biophysical, small-molecule microarray, 635/667 nm fluorescence, artefact control for SMM compound annotation, primary screen (AID 1147).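 Also: signal reflects streptavidin binding to arrayed compounds as a control protein.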 As to conditions: higher = more signal.
Streptavidin (Streptomyces avidinii), sequence (P22629 whole entry, looked up): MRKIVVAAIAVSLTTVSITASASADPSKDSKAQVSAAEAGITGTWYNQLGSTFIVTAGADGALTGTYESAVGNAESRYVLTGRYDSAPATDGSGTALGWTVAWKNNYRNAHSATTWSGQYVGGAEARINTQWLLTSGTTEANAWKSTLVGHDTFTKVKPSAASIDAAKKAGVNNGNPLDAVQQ
Assay [7] is described as follows: probe aInhba binding on compound microarray – biochemical, small-molecule microarray, 635/667 nm fluorescence, primary screen (AID 1148).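 Also: score merges 667nm spot fluorescence with signal-to-noise for antibody binding to printed compounds.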 As to conditions: higher = more signal.
For assay [8], the target named is Torsin-1A (Homo sapiens) (UniProt O14656). In words: TOR1A wild-type binding on microarray – cell lysate, small-molecule microarray, lysate, 635/667 nm, primary screen (AID 1149). As to conditions: COS7 hTOR1A-WT lysate, 635 nm fluorescence, higher = more signal.
Torsin-1A (Homo sapiens), sequence (O14656 whole entry, looked up): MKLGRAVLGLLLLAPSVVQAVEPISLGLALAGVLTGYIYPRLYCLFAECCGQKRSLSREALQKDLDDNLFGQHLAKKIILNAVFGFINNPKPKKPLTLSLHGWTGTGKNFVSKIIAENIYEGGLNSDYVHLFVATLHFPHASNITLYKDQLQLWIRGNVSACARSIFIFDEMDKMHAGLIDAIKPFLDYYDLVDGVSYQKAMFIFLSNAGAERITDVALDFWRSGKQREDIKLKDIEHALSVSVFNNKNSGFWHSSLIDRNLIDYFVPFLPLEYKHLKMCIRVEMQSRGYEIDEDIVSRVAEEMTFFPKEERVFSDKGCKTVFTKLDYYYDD
Assay [9] shares this target. The experiment in a line: torsin A mutant lysate binding on microarrays – cell lysate, small-molecule microarray, COS7 lysate, 635/667 nm fluorescence, primary screen (AID 1150).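 Also: score pools 667 nm emission and signal to noise measuring lysate protein binding.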 As to conditions: COS7 hTOR1A mutant lysate, 635 nm fluorescence, higher = more signal.
The subject of assay [10] is Sonic hedgehog protein (Shh). The experiment in a line: Sonic hedgehog microarray binding compounds – biochemical, small-molecule microarray, 635/667 nm fluorescence, primary screen (AID 1151).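 Also: Shh protein binding to compounds spotted on small-molecule microarray slides; score combines spot fluorescence intensity with signal-to-noise across triplicate slides.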 As to conditions: 635 nm fluorescence, higher = more signal.
Assay [11] in a line: optical density shifts of acrAB sulA E. coli – strain DRC41, OD650, 48 h, E. coli filamentation inducer project, primary screen (AID 1152).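 Also: E. coli MC1000 strain DRC41 lacking acrAB efflux pump and sulA.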 As to conditions: higher = more signal, called active from +8 up or from −8 down.
A short description of assay [12]: probe aLefty1 binding on compound microarray – biochemical, small-molecule microarray, 635/667 nm fluorescence, primary screen (AID 1153).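 Also: score merges spot fluorescence with signal-to-noise ratio from the scanned slide images.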 As to conditions: higher = more signal.
Assay [13] in a line: plasmodial surface anion channel blockers, osmotic lysis – cell-based, P. falciparum Indochina, OD700, 1 h, primary screen (AID 1154). As to conditions: P. falciparum Indochina infected RBC osmotic lysis, higher = more signal, called active from +8 up or from −8 down.
The nature of assay [14]: plasmodial surface anion channel blockers, osmotic lysis – cell-based, P. falciparum Indochina, OD700, 2 h, primary screen (AID 1155).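 Also: lysis reports solute entry through the parasite surface anion channel PSAC.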 As to conditions: P. falciparum Indochina infected erythrocytes, higher = more signal, called active from +8 up or from −8 down.
Assay [15] can be described thus: changes in parasitized red cell lysis, either direction – P. falciparum Indochina, OD700, 3 h, PSAC antagonist project, primary screen (AID 1156). As to conditions: P. falciparum-infected erythrocytes, osmotic lysis, higher = more signal, called active from +8 up or from −8 down.
The nature of assay [16]: plasmodial surface anion channel blockers, osmotic lysis – cell-based, P. falciparum Indochina, OD700, 18 h, primary screen (AID 1157). As to conditions: P. falciparum Indochina infected erythrocytes, osmotic lysis OD700, 18 h; higher = more signal, called active from +8 up or from −8 down.
Assay [17] is described as follows: S6 kinase pathway phospho-S6 level changes – cell-based, A549, cytoblot, luminescence, serum-stimulated, primary screen (AID 1158).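 Also: serum-stimulated A549 lung adenocarcinoma cells; signal is phosphorylated S6 detected by cytoblot immunostaining with HRP secondary.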 As to conditions: 5 h, higher = more signal.
For assay [18], the target named is NADPH oxidase 2 (Homo sapiens) (UniProt P04839). In words: compounds shifting NOX2 Amplex Red fluorescence – cell-based, HEK293-NOX2, PMA-stimulated, NOX inhibitor project, primary screen (AID 1159). Also: test concentration not given here. As to conditions: 45 min, higher = more signal, called active from +8 up or from −8 down.
NADPH oxidase 2 (Homo sapiens), sequence (P04839 whole entry, looked up): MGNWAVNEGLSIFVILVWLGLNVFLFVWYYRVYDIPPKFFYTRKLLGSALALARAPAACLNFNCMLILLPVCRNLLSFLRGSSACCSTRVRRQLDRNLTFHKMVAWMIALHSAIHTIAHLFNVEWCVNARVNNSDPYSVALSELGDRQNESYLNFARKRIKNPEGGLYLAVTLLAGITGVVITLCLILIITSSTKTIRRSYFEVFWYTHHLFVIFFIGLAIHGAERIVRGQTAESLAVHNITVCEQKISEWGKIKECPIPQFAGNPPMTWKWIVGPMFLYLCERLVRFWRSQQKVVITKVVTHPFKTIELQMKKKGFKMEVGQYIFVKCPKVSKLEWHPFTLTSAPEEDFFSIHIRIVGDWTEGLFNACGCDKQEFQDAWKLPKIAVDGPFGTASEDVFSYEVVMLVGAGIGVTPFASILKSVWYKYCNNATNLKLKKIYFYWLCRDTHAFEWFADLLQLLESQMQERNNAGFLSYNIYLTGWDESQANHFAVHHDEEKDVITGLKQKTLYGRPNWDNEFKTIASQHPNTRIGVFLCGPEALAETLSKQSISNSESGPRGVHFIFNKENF
The target of assay [19] is NADPH oxidase 4 (Homo sapiens) (UniProt Q9NPH5). The experiment in a line: compounds shifting NOX4 Amplex Red fluorescence – cell-based, HEK293-NOX4, tetracycline-induced, NOX inhibitor project, primary screen (AID 1160). As to conditions: HEK293-NOX4, Amplex Red H2O2 fluorescence, 45 min; higher = more signal, called active from +8 up or from −8 down.
NADPH oxidase 4 (Homo sapiens), sequence (Q9NPH5 whole entry, looked up): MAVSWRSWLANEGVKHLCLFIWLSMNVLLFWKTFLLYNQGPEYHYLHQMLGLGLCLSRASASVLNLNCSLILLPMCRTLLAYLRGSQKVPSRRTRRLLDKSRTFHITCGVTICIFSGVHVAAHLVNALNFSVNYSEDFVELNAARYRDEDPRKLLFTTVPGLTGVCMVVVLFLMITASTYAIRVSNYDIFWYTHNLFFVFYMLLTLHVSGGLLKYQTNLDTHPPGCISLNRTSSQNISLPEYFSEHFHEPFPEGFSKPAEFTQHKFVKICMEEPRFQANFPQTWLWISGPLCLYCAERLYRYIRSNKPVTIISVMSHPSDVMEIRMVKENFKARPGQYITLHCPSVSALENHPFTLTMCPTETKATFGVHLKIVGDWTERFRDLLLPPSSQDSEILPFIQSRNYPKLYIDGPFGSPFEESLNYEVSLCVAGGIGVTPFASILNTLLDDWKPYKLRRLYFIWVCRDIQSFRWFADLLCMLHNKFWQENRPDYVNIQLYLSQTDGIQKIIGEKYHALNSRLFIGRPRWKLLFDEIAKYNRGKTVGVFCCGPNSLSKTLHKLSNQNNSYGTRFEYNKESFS
Assay [20] addresses NADPH oxidase 5 (Homo sapiens) (UniProt Q96PH1). In words: compounds shifting NOX5 Amplex Red fluorescence – cell-based, HEK293-NOX5, NOX inhibitor project, primary screen (AID 1161). As to conditions: HEK293-NOX5, ionomycin, 45 min, higher = more signal.

Activity calls are given as the source filed them. Unless noted, no rule for the calls is given here.

NADPH oxidase 5 (Homo sapiens), sequence (Q96PH1 whole entry, looked up): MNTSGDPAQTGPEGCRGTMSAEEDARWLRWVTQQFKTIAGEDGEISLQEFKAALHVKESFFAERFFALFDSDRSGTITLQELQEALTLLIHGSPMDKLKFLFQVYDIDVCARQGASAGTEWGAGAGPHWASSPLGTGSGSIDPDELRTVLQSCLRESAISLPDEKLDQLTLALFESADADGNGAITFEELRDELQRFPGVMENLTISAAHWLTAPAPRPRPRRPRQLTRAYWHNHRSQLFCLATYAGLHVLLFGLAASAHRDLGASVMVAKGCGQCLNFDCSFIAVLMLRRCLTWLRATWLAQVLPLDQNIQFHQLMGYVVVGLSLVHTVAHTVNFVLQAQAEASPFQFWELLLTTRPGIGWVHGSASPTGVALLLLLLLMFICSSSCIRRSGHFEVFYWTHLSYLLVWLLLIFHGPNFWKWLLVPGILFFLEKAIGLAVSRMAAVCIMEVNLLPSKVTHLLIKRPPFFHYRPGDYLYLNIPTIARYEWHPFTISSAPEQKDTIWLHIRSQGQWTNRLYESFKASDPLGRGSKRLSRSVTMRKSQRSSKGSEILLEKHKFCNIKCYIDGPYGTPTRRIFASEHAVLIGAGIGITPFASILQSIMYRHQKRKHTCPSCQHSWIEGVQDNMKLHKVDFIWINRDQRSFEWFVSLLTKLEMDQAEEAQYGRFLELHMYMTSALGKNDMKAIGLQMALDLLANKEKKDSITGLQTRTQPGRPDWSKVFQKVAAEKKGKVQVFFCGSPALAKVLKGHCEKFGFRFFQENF

As for `CC(=O)OC[C@H]1O[C@H](CC=NOC[C@@H](O)[C@H]2O[C@@H]3OC(C)(C)O[C@@H]3[C@H]2O)C=C[C@@H]1OC(C)=O`, the composite z-score is 0.0795 in assay [1]; 0.168 in assay [6]; -0.152 in [7]; -0.197 with Torsin-1A (Homo sapiens) [8]; 0.071 with Torsin-1A (Homo sapiens) [9]; -0.0919 in [10]. In assay [12], the composite z-score was found to be 0.145. In addition, the z-score is 0.165 (inactive) in assay [2]; -0.0289 (inactive) in [3]; -1.3 (inactive) in assay [4]; -0.521 (inactive) in [5]; -1.11 (inactive) in assay [11]; 0.466 (inactive) in [13]. Further, the z-score in [14] was 0.274 (inactive); in [15], 0.0662 (inactive); in [16], 0.466 (inactive); in [17], -0.549; in [18], -0.462 (inactive); in assay [19], 0.136 (inactive). Moreover, the z-score in [20] is -0.515.
As to `COC(=O)[C@H](C)NC(=O)CCC1CC(OC(=O)NCCc2ccc(F)cc2)CC2(CCCC(COC(=O)NCCc3ccccc3OC)O2)O1` (stereo not given in full), the composite z-score in assay [1] was 0.249; in [6], 0.553; in assay [7], -0.343; in the assay with Torsin-1A (Homo sapiens) [8] it was 0.284; with Torsin-1A (Homo sapiens) [9] it was 0.519; in assay [10], 0.985. Moreover, the composite z-score in assay [12] is -0.103. The z-score was 0.137 (inactive) in assay [2]; 0.351 (inactive) in [3]; 0.559 (inactive) in assay [4]; 0.0825 (inactive) in assay [5]; 0.121 (inactive) in assay [11]; 6.98 (inactive) in [13]. Moreover, the z-score in assay [14] was 0.0923 (inactive); in assay [15] it was 0.209 (inactive); in [16] it was 0.15 (inactive); in assay [17] it was 0.364; in [18] it was 0.577 (inactive); in assay [19], 0.369 (inactive). Moreover, in [20], the z-score was -0.543.
Regarding `CC(CCN1CCCc2nc(C)c(C)cc21)=NOC[C@@H](C)[C@H](OCc1ccccc1)C(C)C`, the composite z-score was -0.257 in assay [1]; -0.983 in assay [6]; -0.101 in assay [7]; -0.469 in the assay with Torsin-1A (Homo sapiens) [8]; -0.931 with Torsin-1A (Homo sapiens) [9]; 0.0185 in assay [10]. In addition, the composite z-score in assay [12] is -0.147. Further, the z-score is -1.01 (inactive) in assay [2]; -0.47 (inactive) in assay [3]; -1.14 (inactive) in [4]; -0.186 (inactive) in [5]; 0.259 (inactive) in assay [11]; 1.25 (inactive) in assay [13]. For the same compound, the z-score in assay [14] was -1.75 (inactive); in assay [15] it was -0.167 (inactive); in assay [16], -1.84 (inactive); in assay [17], 2; in assay [18] it was -2.43 (inactive); in assay [19], -1.68 (inactive). In addition, the z-score in assay [20] was -1.12.
In the case of `CCOC(=O)CCN1C(=O)[C@H]2[C@H]3[C@H](O)[C@H](O)CC(=NNC(=O)OCc4ccccc4)[C@H]3CC[C@H]2C1=O`, the composite z-score was 0.126 in [1]; -0.362 in assay [6]; -0.0781 in assay [7]; 1.95 with Torsin-1A (Homo sapiens) [8]; 2.44 with Torsin-1A (Homo sapiens) [9]; 0.968 in [10]. In assay [12], this compound came in with a composite z-score of -0.0162. The z-score in assay [2] was -1.31 (inactive); in [3], -0.326 (inactive); in assay [4], 1.07 (inactive); in assay [5] it was -0.253 (inactive); in assay [11] it was -0.351 (inactive); in assay [13], 0.992 (inactive). The z-score is 0.0095 (inactive) in assay [14]; 0.0794 (inactive) in assay [15]; 0.0606 (inactive) in [16]; -0.707 in assay [17]; 1.28 (inactive) in [18]; 0.327 (inactive) in [19]. Besides, the z-score in assay [20] was determined as 0.595.

These data come from PubChem BioAssay.
